This note sets out measurements from PubChem BioAssay AID1236 (Emory University Molecular Libraries Screening Center, 2008).

The structures appear in SMILES notation. In all, about 220,000 compounds went through this assay and about 800 (0.36%) were called active. The list comes from a sample in which actives are over-represented; it also holds similar structures and randomly drawn compounds. A number with no mark means an inactive call.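 Rule for the calls: active = inhibition above about 50% (limit read from the data); inactive = the rest.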

For orientation: inhibition means the relative decrease from the control value, in per cent.

This assay has as its system calpain II (m-calpain), Sus scrofa. The assay is described as follows: m-calpain protease activity blockers – biochemical, fluorogenic peptide substrate, 1536-well, primary screen (AID 1236). Conditions: purified calpain II, 30 min, at 16 µM, hits give high values.
With `Cc1csc(NC(=O)c2ccc(-c3ccc(Cl)cc3Cl)o2)n1`, the inhibition is -95.3%. With `C/C(=N\NC(=O)CNc1cccc2ccccc12)c1ccc(Br)s1`, the inhibition is 17.6%. For `O=C(c1cccc(F)c1)N1CCN(c2ccc([N+](=O)[O-])c(N3CCCCC3)c2)CC1`, the inhibition was 5.06%. Consider `Cc1ccc2nc(-c3ccccc3)cc(C(=O)O)c2c1`, for which the inhibition was -19.3%. With `O=C(Oc1cccc(NC2=NS(=O)(=O)c3ccccc32)c1)c1ccncc1`, the inhibition was -20.9%. The result for `Cc1ccnc(NC(=O)Cn2ccc([N+](=O)[O-])n2)c1` reads -9.6%; that for `Nc1ccccc1SC(C[N+](=O)[O-])c1ccccc1` (configuration not stated), 2.09%. Regarding `NC(=O)CC[C@@H]1NC(=O)[C@H](CO)NC(=O)c2cc([N+](=O)[O-])cc(I)c2NCC[C@@H](C(N)=O)NC1=O`, the inhibition is -33.7%. For the compound `O=P(O)(CP(=O)(c1ccccc1)c1ccccc1)c1ccccc1O`, the inhibition was -11.7%.

For the compound `COc1ccc(C(=O)Nc2cccnc2)cc1C(=O)Nc1cccnc1`, the inhibition was 17.3%. `CC(=O)N1C(C)c2ccccc2C(C)(C)CC12CCCCC2` (configuration not stated): the inhibition is 10.1%. As to `N=c1oc2ccccc2cc1C(=O)N/N=C/c1ccccc1`, the inhibition was 14.5%. Regarding `O=c1cc(O)c(-c2cccc(C(F)(F)F)c2)c(Cl)[nH]1`, the inhibition is 27.3%.

Take `COc1ccc(Cl)cc1NC(=O)CN(C)Cc1ccc(OC)c(OC)c1`: the inhibition was 30.5%.

With `CC(C)Oc1ccc(CCc2n[nH]c(=S)n2Cc2ccccc2)cc1`, the inhibition is 53.5% (active).

In the case of `CCCCSc1nc2ccccc2[nH]1`, the inhibition is -22.6%. Regarding `Nc1nc(-c2sc3nc4c(cc3c2N)CCCC4)nc(N2CCOCC2)n1`, the inhibition is -253%. The same measure for `O=C(c1ccc(Cl)c([N+](=O)[O-])c1)N1CCN(c2ccccc2)CC1`: 14%; for `O=C(COC(=O)CCCSc1nc2ccccc2[nH]1)Nc1ccc(Oc2ccccc2)cc1`: 51.3% (active); for `CC(C)N(Cc1ccccc1)C(=S)Nc1ccc(OC(F)F)cc1`: 18.2%.

For the compound `CCc1ccc(OCC(=O)OCC(=O)c2c(N)n(C)c(=O)n(C)c2=O)cc1`, the inhibition was 4.26%. Regarding `Cc1cc(C(=O)CCl)c(C)n1CC1COc2ccccc2O1` (configuration not stated), the inhibition was -16.6%.

For the compound `CC(=O)c1ccc(NC(=S)N(Cc2ccccc2)C(C)C2CC2)cc1` (configuration not stated), the inhibition was 69.5% (active). Regarding `O=[N+]([O-])c1ccc(N2CCSCC2)cc1O`, the inhibition is 2.99%. On to `C/C(=N/NC(=S)Nc1ccccc1)c1ccc2c(c1)OCO2`, for which the inhibition was -6.26%. On to `CCOC(=O)c1c(C)nn(-c2ncccc2NC(=O)CCC(=O)O)c1C`, for which the inhibition is 10.4%. On to `O=C(Cn1cncn1)N/N=C/c1c2ccccc2cc2ccccc12`, for which the inhibition is -113%. The same measure for `CC1=NNC(=O)C1CCC(=O)N/N=C(\C)c1ccc(Cl)cc1` (configuration not stated): -20.4%; for `CCS(=O)(=O)c1cc([N+](=O)[O-])c(Sc2ccccc2N)s1`: 3.47%. For `COC(=O)Cc1c(O)ccn(Cc2cccc(C(F)(F)F)c2)c1=O`, the inhibition is -20.3%. The result for `c1ccc(-c2cc(N3CCCCC3)c3ccccc3n2)cc1` reads 50.5% (active). Take `CSCc1cc(N2CCOCC2)nc(SCc2ccc(Cl)cc2Cl)n1`: the inhibition is 53.9% (active). Consider `CC(C)c1nccn1S(=O)(=O)c1cc([N+](=O)[O-])ccc1Cl`, for which the inhibition was 12%. `CNC(=O)c1csc(Cc2c(Cl)sc3ccc(Cl)cc23)n1`: the inhibition was 0.86%. As for `Cc1cc(-c2ccc(/C=N/n3cnnc3)o2)c([N+](=O)[O-])cc1C`, the inhibition was 34.4%. In the case of `CCc1nnc(NC(=O)CCCSc2nc3ccccc3[nH]2)s1`, the inhibition is 2.67%. Consider `CCC(C(=O)OCC(=O)Nc1ccccc1-c1ccccc1)c1ccccc1` (configuration not stated), for which the inhibition is 56.9% (active).

As for `CCN(CC(=O)NCCc1ccccc1)S(=O)(=O)c1ccccc1`, the inhibition was 13.4%. With `O=C(/C=C/c1ccc(Cl)cc1)N1CCN(c2ccccc2[N+](=O)[O-])CC1`, the inhibition was 37.4%. The result for `Cc1cc([N+](=O)[O-])c(-c2ccc(/C=N/n3cnnc3)o2)cc1Cl` reads 58.9% (active); that for `CCc1cc(-c2n[nH]c(=S)n2CC(C)C)cs1`, 44.2%.

Regarding `NC(N)=N/N=C/c1ccc(Cl)c([N+](=O)[O-])c1`, the inhibition is -20%.

As for `O=C(c1cccc(S(=O)(=O)Nc2ccccc2Cl)c1)N1CCN(C(=O)c2ccco2)CC1`, the inhibition was 10.2%. The result for `O=C(NCCc1csc(-c2ccccc2)n1)c1ccccc1F` reads 18.7%. The result for `Cc1ccc(N2CCN(C3=NC(=O)/C(=C\c4cccs4)S3)CC2)cc1` reads 76.7% (active); that for `Cc1coc2cc3oc(=O)c(CCC(=O)O)c(C)c3cc12`, -98.6%; that for `NNC(=O)c1cccc(COCC(F)(F)C(F)F)c1`, 20.4%. On to `CC1=NNC(=O)C1CCC(=O)N/N=C\c1cccc(Cl)c1` (configuration not stated), for which the inhibition was -0.56%. Regarding `CCCOc1ccc(NC(=O)C2OC3OC(C)(C)OC3C3OC(C)(C)OC23)cc1` (configuration not stated), the inhibition is -15.2%.

As for `COc1ccc(S(=O)(=O)N(CC(=O)N/N=C/c2ccccc2C(=O)O)c2ccccc2OC)cc1`, the inhibition was -1.16%. Consider `Cc1c(C(=O)c2cccc([N+](=O)[O-])c2)c2ccccn2c1CCC#N`, for which the inhibition was 10.5%.

As for `CC(C)CNC(=S)NC(=O)c1ccc(Cl)cc1`, the inhibition was 11.4%. In the case of `CC(=O)c1c(N)n(C)c(=O)n(C)c1=O`, the inhibition is -24.4%. As for `Cc1ccc2[nH]cc(CCNC(=O)c3ccc([N+](=O)[O-])cc3)c2c1`, the inhibition was 9.36%. The result for `C=CCn1c(CCc2ccc(OC(C)C)cc2)n[nH]c1=S` reads -15.1%; that for `O=c1cc(N2CCN(Cc3ccccc3)CC2)c(-c2ccccc2)n[nH]1`, -13.6%. Regarding `COc1cc(S(=O)(=O)N(Cc2cccs2)C2CC2)ccc1-n1cnnn1`, the inhibition was 26%. Consider `O=C(CSc1ccc(C(F)(F)F)cc1[N+](=O)[O-])NCCOc1ccccc1`, for which the inhibition was -9.45%. Take `CCOC(=O)CN(C)S(=O)(=O)c1ccc(-c2cc(C(=O)OC)sc2C(F)(F)F)cc1`: the inhibition was 17.5%. The result for `CCOc1c(CNCc2ccc(C(=O)O)cc2)cccc1OC` reads -12%; that for `CCOc1ccc(/C=N/OCC(=O)NCc2cccs2)cc1`, 3.21%.

Consider `Cc1cccc(NC(=S)N(CCN(C)C)C(C)c2ccco2)c1` (configuration not stated), for which the inhibition was -1.81%.

As to `S=c1[nH]nc(-c2cccs2)n1/N=C/c1cn(-c2ccccc2)nc1-c1ccc(Cl)cc1`, the inhibition is -33.4%. For the compound `O=C1OC(OC(=O)c2ccccc2Br)C(N2CCOCC2)=C1Cl` (configuration not stated), the inhibition was -3.83%. The result for `COc1cc(C(=O)NCc2ccc3c(c2)cc(C)n3C)cc(OC)c1OC` reads 65% (active); that for `NS(=O)(=O)c1ccc(CNC(=O)c2cnccn2)cc1`, -9.46%; that for `O=C(Cn1nnc(-c2ccccc2)n1)NCc1ccccc1`, 8.33%.

Take `CCCCCn1c(=O)c(C(=O)OCC)c(Cl)c2ccccc21`: the inhibition is -1.97%. Take `Cc1cccc(N(C)C(=O)c2cc3c(=O)[nH]c4ccc(C)cc4c3s2)c1`: the inhibition was -47.9%. For the compound `COc1ccc(OC)c2[nH]c(=O)c(CCNC(=O)C(=O)c3c[nH]c4ccccc34)cc12`, the inhibition is -38.9%. Turning to `CCn1c(SCC(=O)Nc2ccc(S(=O)(=O)Nc3onc(C)c3C)cc2)nnc1-c1ccccc1`, the inhibition was -78.3%. As to `O=C(N/N=C\c1cccc(Br)c1)c1ccccc1-n1cccc1`, the inhibition is 68% (active). `N#Cc1ccc(N2Cc3ccccc3/C2=N/C(=O)Nc2ccc(Cl)cc2)cc1`: the inhibition was -5.24%.

As for `CCC(C(=O)OCC(=O)Nc1c(Cl)cc(Cl)cc1Cl)c1ccccc1` (configuration not stated), the inhibition was 11.9%. With `CCOC(=O)CN/C=C(\C#N)c1ccc(F)cc1`, the inhibition is -15.5%. The same measure for `CCCc1cc(-c2n[nH]c(=S)n2Cc2ccccc2)cs1`: 67.9% (active); for `Cn1nc(C(C)(C)C)c(NC(=O)c2sccc2Cl)c1C(C)(C)C`: -8.61%. The same measure for `O=c1cc(CSc2ccc(Cl)cc2)nc(N2CCOCC2)[nH]1`: -33.8%.

Consider `Cn1c(N)c(C(=O)COC(=O)c2cnc(Cl)c(Cl)c2)c(=O)n(C)c1=O`, for which the inhibition is 69% (active). Take `CCOC(=O)Nc1ccc(S(=O)(=O)N(C)C(C)C)cc1`: the inhibition is -5.03%.

For the compound `C/C(=N\NC(=S)NC(C)C)c1ccc(C(C)(C)C)cc1`, the inhibition was 6.32%. For `CCOc1ccc(C(=O)Nc2nccs2)cc1[N+](=O)[O-]`, the inhibition was 0.78%. The result for `NC(N)=N/N=C/c1ccc(OCc2ccc(Cl)cc2Cl)cc1` reads 61.9% (active); that for `O=C(Nc1cc2c3c(c1)C1CCCC1CN3CC1CCCC21)c1ccc([N+](=O)[O-])cc1` (configuration not stated), -34.8%. Take `CC(C)(C)NC(=O)C(=O)NN=C1CCCCCCC1`: the inhibition was -5.09%. The result for `Cc1ccc(C)c2c1cc(C)c1nnc(SCC(=O)Nc3cccc(C(=O)O)c3)n12` reads -13.6%; that for `CCCN(C(=O)CSc1nnnn1C)c1c(N)n(Cc2ccccc2)c(=O)[nH]c1=O`, -5.69%.
